# ChEMBL document CHEMBL4888484, “Replenishing the malaria drug discovery pipeline: Screening and hit evaluation of the MMV Hit Generation Library 1 (HGL1) against asexual blood stage Plasmodium falciparum ,using a nano luciferase reporter read-out” (2022)
# About 420 (8.8%) of roughly 4,800 compounds showed an effect of 50% or more. Shown is part of a subset that was picked to be rich in strong results.
# Tested on: Plasmodium falciparum
# Test: Confirmatory screen in NF54 nanoGlo assay, in single point, at 2uM, 72h
# Format: functional, Erythrocyte
# Details: timepoint 72 hour
row,Compound,% Inhibition [%]
1,COc1ccc2[nH]c3c(c2c1)CC(C(=O)O)NC3c1ccc(OC)c(CN2CCN(c3ccccc3F)CC2)c1 (centres undefined),76
2,CC(=O)Nc1ccc(NC(=O)CCC(C)C)cc1,-9
3,O=C(Cc1ccc(Cl)cn1)Nc1ccnn1[C@H]1CCCc2ccccc21,-10
4,O=C(NC1CCCCCC1)c1cn(CC2(O)CCN(Cc3ccccc3)CC2)nn1,-4
5,COc1ccccc1CNCCNC(=O)c1ccncc1,8
6,CC1(C)C[C@@H](NC(=O)c2cc3[nH]cnc3cc2F)CCO1,7
7,CN(C(=O)Cn1cnc2nc(N3CCC(C(=O)NC4CC4)CC3)sc2c1=O)c1ccccc1,-14
8,Cc1ccc(OCC(=O)Nc2cc(C)nn2-c2nc3c(cnn3-c3ccc(C)c(C)c3)c(=O)[nH]2)cc1,65
9,COc1cncc(C(=O)N2CCCc3cc(S(C)(=O)=O)ccc32)n1,9
10,O=C(Cc1c[nH]c2ccccc12)Nc1ccc(Cl)c2ncccc12,5
11,CC(C)(C)c1ccc(C(=O)N[C@H]2C[C@@H]3CC[C@H]2C3)cc1,8
12,Cc1cc(NC(=O)Cn2ncnc2-c2cccc(C#N)c2)n(C)n1,-1
13,COc1ccc(OC)c(S(=O)(=O)N2C[C@H]3CCCC(=O)N[C@H]3C2)c1,-4
14,O=C(CC(O)c1cccc(F)c1)NCCC1CCCCO1 (centres undefined),-1
15,CN(C)c1ccc(C(=O)N[C@@]2(C)CCS(=O)(=O)C2)cc1,-6
16,Cc1noc(C)c1CS(=O)(=O)CCC(=O)NC1CCCCC1,-11
17,CCCN1CCN(CC(=O)Nc2sccc2C#N)c2cc(F)ccc21,2
18,Cc1ccc(COc2cccc(CNC3CC3)c2)cc1,-7
19,CN1CCN([C@H]2CCN(c3ccnc4ccc(Cl)cc34)C[C@H]2CCCO)CC1,26
20,Nc1ccc2c(c1)Oc1cc(N)ccc1OCCOCCOCCO2,-10
21,COc1cccc(Cn2nc3ccc(S(=O)(=O)N4CCCC4)cn3c2=O)c1,2
22,Cc1cccc(CN(C(=O)C2CCCC2)c2ccc(CC(=O)NCCN3CCOCC3)cc2)c1,9
23,COc1ccc([C@H]2[C@H](C(=O)NC3CCCCCC3)CCC(=O)N2C)cc1,-8
24,Cn1c(Cc2n[n+]3c(-c4ccccc4)cc(-c4ccccc4)nc3n2C)n[n+]2c(-c3ccccc3)cc(-c3ccccc3)nc12,99
25,CC(=O)Nc1ccccc1CC(c1c[nH]c2ccccc12)c1c[nH]c2ccccc12,0
26,Cc1ncc(C(=O)Nc2cc3c(=O)[nH]cnc3cc2F)c(C2CC2)n1,3
27,COc1cccc(-c2nc3n(c2C(=O)NCC(C)C)CCS3(=O)=O)c1,-2
28,Cc1cccc(NC(=O)NCCn2nnc3cc(S(=O)(=O)N4CCCC4)ccc32)c1C,-1
29,C=CCN1C(=O)OC(C)(CCC=C(C)C)C1(C)O (centres undefined),9
